From PubChem BioAssay AID1777 (Sanford-Burnham Center for Chemical Genomics, 2009) come the findings set out here.

Among all 280,000 compounds or so, about 50 (0.02%) were called active. The sample holds actives, similar compounds and a random draw of the others, so the mix is not that of the screen. Cut-off read from the data, not from the text of the source: active = activation above about 50% (passing the limit was not always enough); inactive = the rest. Entries with a potency or affinity are not part of this list.

In the test the target is Kappa-type opioid receptor (Homo sapiens) (UniProt P41145). In words: KOR agonists, beta-arrestin recruitment, primary screen, cell-based, luminescence, uHTS (AID 1777). The settings on record: at 10 µM, stronger effect = higher value. On the technique in general: Activated receptors often draw arrestin, which recruitment assays turn into a signal.
Kappa-type opioid receptor (Homo sapiens), sequence (P41145 whole entry, looked up): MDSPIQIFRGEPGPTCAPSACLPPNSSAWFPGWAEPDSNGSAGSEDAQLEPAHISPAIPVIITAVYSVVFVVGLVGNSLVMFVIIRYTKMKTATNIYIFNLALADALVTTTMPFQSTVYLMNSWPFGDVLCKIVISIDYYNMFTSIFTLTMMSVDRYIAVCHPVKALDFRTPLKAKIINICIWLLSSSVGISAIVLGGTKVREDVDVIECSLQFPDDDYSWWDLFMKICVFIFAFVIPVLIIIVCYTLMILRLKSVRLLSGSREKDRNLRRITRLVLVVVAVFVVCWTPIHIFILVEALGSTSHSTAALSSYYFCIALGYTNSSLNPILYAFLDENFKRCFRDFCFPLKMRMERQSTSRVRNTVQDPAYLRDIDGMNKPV
With `O=C(CN1CCN(c2ccc(F)cc2)CC1)Nc1cccnc1Cl`, the activation is 0.4% (inactive).
For `O=C(CN1C(=O)COc2ccccc21)N(Cc1ccc2c(c1)OCO2)CC1CCCO1` (stereo not given) the value was 72.1% (inactive).
On to `CCOc1ccc(-n2c(=O)c3sccc3n(CC(=O)NCC3CCCO3)c2=O)cc1` (stereo not given), for which the activation is -4.3% (inactive).
Turning to `Clc1cccc(CSc2nnc(-c3cccnc3)n2Cc2ccco2)c1`, the activation was -4.9% (inactive).
For `Cc1ccc(OC(C)c2nnc(N)s2)cc1Cl` (stereo not given), the activation is -0.5% (inactive).
Regarding `COc1ccc(CN(CC2CCCO2)C(=O)CN2C(=O)C(C)Oc3ccc(C)cc32)cc1OC` (stereo not given), the activation was 50.9% (inactive).
For `CCC(=O)Nc1c2c(nn1-c1cccc(Cl)c1)CS(=O)(=O)C2` the value was -8.6% (inactive); for `CC(=O)N(Cc1ccco1)C1(C(=O)NC2CCCCC2)CCCCC1`, 2.1% (inactive); for `COc1ccc(N=C2SCC(=O)N2CCc2ccc(OC)c(OC)c2)cc1`, 23.1% (inactive).
Then `Cc1cccc2cc(CN(Cc3cccs3)C3(c4nnnn4C4CCCC4)CCCC3)c(=O)[nH]c12`, with 9.6% (inactive).
Turning to `CCOc1ccccc1NC(=O)CCn1cccc1`, the activation is -0.4% (inactive).
With `CCOc1ccccc1NC(=O)CN(C)S(=O)(=O)c1ccc2[nH]c(=O)oc2c1`, the activation was -1.5% (inactive).
As to `O=C(c1ccc(=O)[nH]c1)N(Cc1ccco1)C1(C(=O)NC2CCCC2)CCCCC1`, the activation is 6% (inactive).
For `CC(=O)Nc1ccc(NC(=O)C(C)Sc2n[nH]c(=O)n2Cc2ccccc2)cc1` (stereo not given) the value was -2.2% (inactive); for `Cn1c(=O)c(=O)n(C)c2cc(S(=O)(=O)N3CCCC3C(=O)NCc3cccs3)ccc21` (stereo not given), 1% (inactive).
As for `COc1ccc(OCC(=O)NNC(=O)C2CCCO2)cc1` (stereo not given), the activation was 8.8% (inactive).
Then `O=C(c1cnccn1)N(Cc1cccs1)C1(C(=O)NC2CCCC2)CCCCC1`, with 30.1% (inactive).
With `COC(=O)CN1C(=O)[C@H]2[C@@H](c3ccc(C)o3)N3C(=O)CN(CCO)C(=O)[C@@]3(Cc3ccccc3)[C@H]2C1=O`, the activation was 5.5% (inactive).
For `Cc1ccc(-n2nnc3c(=O)n(CC(=O)c4ccccc4)cnc32)cc1` the value was 4.2% (inactive); for `Cn1c(=O)c2c(nc(Oc3ccc4c(c3)OCO4)n2Cc2ccc(Cl)cc2)n(C)c1=O`, 62.7% (inactive).
As for `CCC(C)(C(=O)NC1CCCC1)N(C(=O)c1cnccn1)c1ccccc1` (stereo not given), the activation was -12.3% (inactive).
Consider `CCCSc1nnc2n(Cc3ccccc3)c(=O)c3c4c(sc3n12)CCC4`, for which the activation was 69.7% (active).
As to `CCCCCCCCCCCCOC1OC(CO)C(O)C(O)C1NC(C)=O` (stereo not given), the activation was -0.9% (inactive).
`CC(=O)N(Cc1ccco1)C1(C(=O)NC2CCCC2)CCCCC1`: the activation is -1% (inactive).
With `CCn1c(=O)c(-c2cc(=O)[nH][nH]2)c(O)c2ccccc21`, the activation was 2.3% (inactive).
For `CCOc1ccccc1NC=C1C(=O)OC(C)(C)OC1=O` the value was 4.4% (inactive).
Consider `CC[C@@H](C(=O)[C@@H](C)[C@@H](O)[C@H](C)CCc1ccc(C)c(O)c1C(=O)O)[C@H]1O[C@](CC)([C@H]2CC[C@](O)(CC)[C@H](C)O2)C[C@@H]1C`, for which the activation is 83.4% (active).
Regarding `CCC(C)(C)N=C(NC#N)Nc1cccnc1`, the activation was 87.5% (active).
Then `O=C(C(Cc1ccccc1)n1cccc1)N1CCN(c2ccccc2)CC1` (stereo not given), with -3.7% (inactive); and `CC(C)C[C@H](NC(=O)c1nc[nH]c1C(=O)N[C@@H](CCCCNC(=O)OC(C)(C)C)C(=O)OC(C)(C)C)C(=O)OC(C)(C)C`, with 5.3% (inactive).
In the case of `O=C(NC1CCCCC1)c1ccc(S(=O)(=O)N2CCOCC2)cc1`, the activation was 2% (inactive).
Then `O=C(c1cnccn1)N(Cc1ccco1)C1(C(=O)NC2CCCC2)CCCCC1`, with -9% (inactive); and `Cc1cc(=O)cc(C)n1-c1ccc(Cl)cc1`, with 1.5% (inactive).
In the case of `O=C(c1ccccc1Cl)N(Cc1ccc(Br)cc1)N1C(=O)CCCC1=O`, the activation was -1% (inactive).
Take `O=C(N/N=C/c1c[nH]c2ccc(Br)cc12)c1ccccn1`: the activation is 4.6% (inactive).
For `NC1=NC(c2cn[nH]c2-c2ccc(F)cc2)n2c(nc3ccccc32)N1` (stereo not given), the activation is 0.5% (inactive).
With `COC(=O)c1ccc(NC(=S)N(Cc2cccnc2)Cc2ccco2)cc1`, the activation is -0.8% (inactive).
Take `CC(N=C(NC#N)Nc1ccncc1)C(C)(C)C` (stereo not given): the activation is -0.9% (inactive).
For `CCOc1ccc(N2C(=O)Nc3ccc(Br)cc3C2(O)C(=O)NCCN(C)C)cc1` (stereo not given) the value was -0.1% (inactive); for `Cc1cc(C(=O)CSc2nncn2C)c(C)n1-c1ccccc1`, -2.9% (inactive).
`CCn1c(=O)c(C2=NS(=O)(=O)c3ccccc3N2)c(O)c2ccccc21`: the activation is 54.2% (active).
For `CNC(=S)N(CCc1c(C)[nH]c2ccc(Cl)cc12)Cc1cccnc1`, the activation was -1% (inactive).
As to `COc1ccc(CCN2C(=O)CSC2=Nc2ccc(C)cc2C)cc1OC`, the activation was 9.8% (inactive).
`CCC1(c2ccc(F)cc2)NC(=O)N(CC(=O)Nc2ccccc2Cl)C1=O` (stereo not given): the activation is -0.1% (inactive).
Take `CN(c1ccccc1C(=O)Nc1ccc(CC#N)cc1)S(=O)(=O)c1ccccc1`: the activation is 2.4% (inactive).
With `CCCCN(C(=O)c1cc(CC)c(C)s1)c1c(N)n(CC(C)C)c(=O)[nH]c1=O`, the activation was -0.3% (inactive).
Then `OCCNCc1ccc(OCc2ccc(Cl)cc2Cl)cc1`, with -6.2% (inactive); and `CC(=O)Nc1ccc(NC(=O)c2ccc(COc3ccc4c(C)cc(=O)oc4c3)cc2)cc1`, with 0.2% (inactive).
On to `CCN1CCc2c(sc(NC(=O)c3cc4ccccc4cc3OC)c2C(N)=O)C1`, for which the activation is 0.1% (inactive).
Then `O=C(CSc1nc2ccc([N+](=O)[O-])cc2s1)c1ccc2ccccc2c1`, with 57.8% (active); and `Cc1cccc(C)c1NC(=O)C1(N(C(=O)c2ccccn2)c2ccc(O)cc2)CCCCC1`, with -0.3% (inactive); and `COc1ccc(S(=O)(=O)Nc2ccccc2C(=O)Nc2nc(-c3ccc(F)cc3)cs2)cc1OC`, with 15.1% (inactive).
Take `O=C(c1cnccn1)N(Cc1cccs1)C1(C(=O)NC2CCCCC2)CCCCC1`: the activation was 64.7% (active).
With `CC(Sc1nnc(COc2ccccc2)n1Cc1ccccc1)C(=O)O` (stereo not given), the activation was 1.6% (inactive).
As for `CC(=O)N1CCN(c2ccc(NC(=O)c3cc(Cl)ccc3Cl)cc2)CC1`, the activation is -3.7% (inactive).
As for `Clc1ccc(CSc2nnc(-c3cccnc3)n2Cc2ccco2)c(Cl)c1`, the activation is -2.8% (inactive).
Turning to `Cn1c2ccccc2c(=O)c2ccc(C#CC3(N)CCCCC3)cc21`, the activation is -3.1% (inactive).
Turning to `N#C/C(=C\c1ccc(-c2nc3ccccc3s2)o1)C(N)=O`, the activation is 0.2% (inactive).
With `Cc1cc(N/C(=N/S(=O)(=O)c2cc(F)ccc2F)c2ccccc2)n(-c2ccccc2)n1`, the activation is -1.3% (inactive).
`N#Cc1ccc(-c2ccc(F)cc2)nc1SCC(=O)Nc1sc2c(c1C#N)CCC2`: the activation is -1% (inactive).
For `Cn1c(=O)c2c([nH]c(OCc3ccc(Cl)cc3Cl)[n+]2Cc2ccc(F)cc2)n(C)c1=O` the value was 6.8% (inactive); for `CN(C)S(=O)(=O)c1ccc(NC(=O)N2CCN(c3ccccc3)CC2)cc1`, 22.3% (inactive); for `CCc1ccccc1NC(=O)c1cccc(N2C(=O)C3C4CCC(C4)C3C2=O)c1` (stereo not given), 3.3% (inactive).
Turning to `CC(CNC(=O)c1ccc2c(c1)OCO2)c1ccc([N+](=O)[O-])cc1` (stereo not given), the activation is -4.6% (inactive).
With `Nc1ccc2nc(SCC(=O)c3ccccc3)sc2c1`, the activation is -1.7% (inactive).
In the case of `Cc1cc(C)n(CCNC(=O)c2cc(COc3ccc4ncccc4c3)on2)n1`, the activation was 0.2% (inactive).
For `COc1cc(S(=O)(=O)NC2CCCC2)ccc1-n1cnnn1` the value was -0.2% (inactive); for `C(=C\c1ccccc1)/CSc1nnc(-c2cnccn2)n1Cc1ccco1`, 16.2% (inactive).
On to `COc1ccc(C(=O)CSc2nnc(-c3ccc(C)cc3)o2)cc1`, for which the activation was -0.9% (inactive).
For the compound `O=C(NCC1CCCO1)C1CC(=O)N(c2cccc(Cl)c2)C1` (stereo not given), the activation was 5.7% (inactive).
Then `Cc1ccc2nc(C)c(C(=O)N/N=C/c3ccc(N4CCOCC4)cc3)cc2c1`, with 3% (inactive); and `Nc1ccc(C2(c3ccc(N)cc3)C(=O)Nc3ccccc32)cc1`, with 0.1% (inactive).
With `Nc1ccc(C2(c3ccc(N)cc3)OC(=O)c3ccccc32)cc1`, the activation is -7.1% (inactive).
As for `Cc1ccc2cc(CN(Cc3ccc4c(c3)OCO4)Cc3nnnn3Cc3ccco3)c(=O)[nH]c2c1`, the activation is 26.7% (inactive).
Take `O=C(c1ccc2c3n(nc2c1)-c1ccccc1CO3)N1CCOCC1`: the activation is 0.7% (inactive).
On to `COc1cc(/C=N/Nc2ccc(C(F)(F)F)cn2)cc(OC)c1O`, for which the activation was -5% (inactive).
As to `CC(=O)Nc1nc(SCC(=O)NCC2CCCO2)[nH]c(=O)c1NC(=O)c1cccs1` (stereo not given), the activation was -4.2% (inactive).
With `CC[n+]1c(-c2ccc(C)cc2)csc1Nc1c(C)n(C)n(-c2ccccc2)c1=O`, the activation is -4.9% (inactive).
Then `Cc1oc(-c2ccccc2F)nc1CS(=O)CC(=O)NC1CC1` (stereo not given), with 0.9% (inactive); and `CS(=O)(=O)c1ccc(NCC2CCCO2)c([N+](=O)[O-])c1` (stereo not given), with -3.6% (inactive); and `CN(C)CC(C)(C)CNC(=O)C1CCN(CCCc2ccccc2)CC1`, with -5.3% (inactive).
`C(=C\c1ccccc1)/CSc1nnc(-c2ccccc2)n1Cc1ccco1`: the activation is 3.8% (inactive).
Consider `CCOC(=O)Cn1cnc2c(nnn2-c2ccccc2)c1=O`, for which the activation is -1% (inactive).
Take `CC(=O)N1CCC(C(=O)NC2CC(C)(C)Cc3c2cnn3-c2ccc(F)cc2)CC1` (stereo not given): the activation was -2.2% (inactive).
For `O=C(Cc1cccs1)N(Cc1cccs1)C1(C(=O)NC2CCCCC2)CCCCC1`, the activation was -1.5% (inactive).
Take `Cc1cccc(-n2ccnc2CN2CCN(C(C)C)C(CCO)C2)c1` (stereo not given): the activation was 8% (inactive).
Take `Cc1ccccc1NC(=S)N(Cc1cccs1)C1CCCC1`: the activation is 4.8% (inactive).
On to `CN(C)/C=C/C(=O)c1ccc(S(=O)(=O)c2ccccc2)cc1`, for which the activation is -5% (inactive).
For the compound `c1ccc(Cn2c(-c3cccs3)nc3nc4ccccc4nc32)cc1`, the activation was 65.7% (active).
Then `O=C(NCc1cnc2ccccn12)C1CCC(=O)N(Cc2ccccc2F)C1` (stereo not given), with -0.5% (inactive).
